LGR2 antag – inhibitors of bursicon-induced LGR2 CRE-luciferase signal, primary screen, cell-based, HEK293, CRE-luciferase reporter, bursicon stimulation; bursicon-stimulated, 4 h; inhibition, % at 9.99 µM; hit rate 0.35% among 380,000;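 active = drop in luminescence signal, shown as inhibition above about 50% in the replicate tests, limit read from the data, passing the limit was not always enough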;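 note: agonist challenge used bursicon conditioned medium at about half maximal strength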
Mdm2-MdmX inh – inhibitors of human Mdm2-MdmX association, primary screen, cell-based, luminescence, split luciferase, SaOS-2, uHTS. Protein Mdm4 (Homo sapiens) + E3 ubiquitin-protein ligase Mdm2 (Homo sapiens), …. SaOS-2 split-luciferase Mdm2/MdmX complementation. inhibition, % at 8 µM. hit rate 3% among 330,000. AID 485346, 2010;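 active = inhibition of at least 50% at 8 µM in the primary screen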
Target sequence (O15151 whole entry, looked up): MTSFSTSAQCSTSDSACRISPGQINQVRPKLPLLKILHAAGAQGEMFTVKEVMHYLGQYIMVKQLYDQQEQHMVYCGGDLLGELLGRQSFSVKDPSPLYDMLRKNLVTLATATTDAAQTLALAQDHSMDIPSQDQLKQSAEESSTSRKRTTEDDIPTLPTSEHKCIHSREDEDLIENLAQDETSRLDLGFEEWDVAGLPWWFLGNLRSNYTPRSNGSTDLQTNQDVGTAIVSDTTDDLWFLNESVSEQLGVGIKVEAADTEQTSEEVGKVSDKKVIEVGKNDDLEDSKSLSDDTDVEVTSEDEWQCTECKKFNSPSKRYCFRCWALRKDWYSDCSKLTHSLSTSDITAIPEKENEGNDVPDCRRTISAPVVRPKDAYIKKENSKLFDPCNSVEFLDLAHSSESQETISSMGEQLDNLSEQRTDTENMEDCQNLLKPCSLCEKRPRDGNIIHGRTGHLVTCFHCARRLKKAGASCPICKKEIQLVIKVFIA
Target sequence (Q00987 whole entry, looked up): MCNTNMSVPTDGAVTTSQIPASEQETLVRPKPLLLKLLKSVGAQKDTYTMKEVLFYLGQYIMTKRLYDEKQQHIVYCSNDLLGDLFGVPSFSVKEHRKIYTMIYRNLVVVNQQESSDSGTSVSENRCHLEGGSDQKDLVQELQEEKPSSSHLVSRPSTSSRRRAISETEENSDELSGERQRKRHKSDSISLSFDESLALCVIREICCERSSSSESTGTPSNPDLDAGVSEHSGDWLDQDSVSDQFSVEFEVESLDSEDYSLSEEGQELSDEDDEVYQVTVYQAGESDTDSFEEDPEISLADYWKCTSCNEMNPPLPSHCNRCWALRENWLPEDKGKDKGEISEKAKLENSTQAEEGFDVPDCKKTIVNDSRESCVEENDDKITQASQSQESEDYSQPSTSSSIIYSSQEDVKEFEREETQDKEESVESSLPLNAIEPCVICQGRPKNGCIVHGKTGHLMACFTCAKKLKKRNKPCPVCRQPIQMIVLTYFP
HSP90 refold inh – HSP90 inhibitors, primary screen, cell lysate, luminescence; Rabbit reticulocyte lysate, luciferase refolding luminescence, 3 h; Heat shock protein HSP 90 (rabbit reticulocyte lysate; luciferase refolding); AID 1789, 2009; hit rate 0.91% among 290,000; inhibition, % at 5.6 µM;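 active = inhibition above the screen-wide mean plus 3 SD, computed separately per campaign, cut at about 16% in these data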;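 note: inhibitors lower the luminescence because luciferase stays unfolded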
KKLEB tox – cytotoxicity in KKLEB CF airway cells, primary screen, cytotoxicity control for CF NF-kB inhibitor project, cell-based, uHTS, fluorescence assay plates | AID 602141, 2011 | activity change (cytotoxicity), % at 5 µM | hit rate 0.36% among 360,000 | KKLEB CF airway cells viability, ATPlite luminescence, overnight; stronger effect = lower value; cells stimulated with P. aeruginosa culture filtrate;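 active = corrected activity change at or below -50% at 5 µM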
Peg3 prom inh – Peg3 promoter-driven luciferase inhibitors, primary screen, cell-based, HeLa, luciferase luminescence; hit rate 1.7% among 360,000; HeLa PEG-Prom luciferase reporter, overnight; inhibition, % at 20 µM;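 active = inhibition of at least 50% at 20 µM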
CF NFkB inh – inhibitors of PAF-induced NF-kB signaling, primary screen, cell-based, GFP fluorescence, uHTS; inhibition, % at 5 µM; hit rate 0.86% among 360,000; AID 588850, 2011; KKLEB NF-kB-GFP reporter, GFP fluorescence overnight;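 active = at least 50% inhibition at 5 µM, scaled per plate between neutral and stimulator controls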;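 note: PAF is a Pseudomonas aeruginosa culture filtrate used as stimulus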
Mdm2 MdmX conf – Mdm2-MdmX complex disruptors, retested hits, confirmation, luminescence, single concentration; hit rate 55% among 10,000; shares compounds with Mdm2-MdmX inh; Mdm2-MdmX binding, luminescent assay; AID 489028, 2010; inhibition, % at 8 µM; in the data active = inhibition above about 40%
Full FLuc ctr – full-length luciferase signal inhibition, confirmation, counter-screen for Mdm2/MdmX interaction inhibitor project, cell-based, single concentration, SaOS-2; shares compounds with Mdm2-MdmX inh; SaOS-2 full-length luciferase counterscreen, luminescence; inhibition, % at 8 µM; hit rate 77% among 6,200;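 active = mean inhibition at 8 µM reaching about 37%, which flags the compound as non-specific, limit read from the data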;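 note: p53-null SaOS-2 cells with luciferase driven by a doxycycline-inducible promoter; compound on cells about two nights before reading with doxycycline added after day one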
Hits are given with their value; i = inactive; nt = no result shown. The list is not random: actives were taken first. Their share in the collection is about 3.6%.

SMILES	LGR2 antag	Mdm2-MdmX inh	HSP90 refold inh	KKLEB tox	Peg3 prom inh	CF NFkB inh	Mdm2 MdmX conf	others
CC(C)(C)N1C(=O)[C@H]2[C@@H](c3ccc(Br)cc3)N3C(=O)N(c4ccc(Br)cc4)C(=O)[C@@]3(Cc3ccccc3)[C@H]2C1=O	i	83	i	i	i	i	89	Full FLuc ctr=i
N=c1n(CCN2CCCC2)c2ccccc2n1CC(O)c1ccco1 (stereo not drawn)	nt	i	i	i	i	i	nt
COc1cc(-c2nc3ccc(N4CCN(C)CC4)cc3[nH]2)cc(OC)c1OC	i	78.5	i	i	i	i	65.0	Full FLuc ctr=73.0
N#C[C@@H]1[C@H](c2ccc(C3=CCCCC3)cc2)[C@H](CO)N1C(=O)CN1CCOCC1	i	nt	nt	nt	nt	nt	nt
C[C@@H]1CN([C@@H](C)CO)C(=O)c2cccc(NS(=O)(=O)c3ccccc3)c2O[C@@H]1CN(C)CC1CC1	i	nt	nt	nt	nt	nt	nt
C[C@H]1CN([C@@H](C)CO)C(=O)c2cc(C3=CCCCC3)cnc2O[C@@H]1CN(C)CC1CCCC1	i	nt	nt	nt	nt	nt	nt
COc1cccc(CNC(=O)c2cc3oc4ccccc4c3n2C)c1OC	nt	97	i	i	i	i	96	Full FLuc ctr=47
CCN(Cc1cc2ccccc2[nH]c1=O)C(=O)C1CCCCC1	nt	i	i	i	i	i	nt
O=C1C(=O)c2ccccc2C(O)=C1C1CCC(c2ccc(Cl)cc2)CC1 (stereo not drawn)	i	90	nt	i	i	i	i
CS(=O)(=O)N1CCN(c2ccc(NC(=O)c3ccc(-c4ccc(Cl)cc4)o3)cc2)CC1	nt	i	i	i	i	i	i
CS(=O)(=O)N1[C@H](CO)[C@@H](c2ccccc2)C12CN(C(=O)C1CC1)C2	i	nt	nt	nt	nt	nt	nt
CCc1nnc(NC(=O)c2ccc(-c3ccc(Cl)cc3)o2)s1	i	65	i	i	i	i	i
OCCN1CCN(C(c2cccs2)c2ccc3cccnc3c2O)CC1 (stereo not drawn)	nt	nt	i	nt	nt	nt	nt
CCCC(=O)Nc1ccc2c(c1)OC[C@H](C)N(Cc1nccs1)C[C@H](C)[C@H](OC)CN(C)C2=O	i	nt	nt	nt	nt	nt	nt
N=c1n(CCN2CCOCC2)c2ccccc2n1CC(O)COc1ccccc1 (stereo not drawn)	nt	i	i	i	i	i	nt
COc1ccc(C(=O)O/N=C(\N)c2cccc(C)c2)cc1OC	i	96	i	i	i	i	50	Full FLuc ctr=137
CCNC(=O)C[C@@H]1C=C[C@@H](NC(=O)C2CC2)[C@H](CO)O1	i	nt	nt	nt	nt	nt	nt
O=C(NC1CCCC1)c1cnn2c(C(F)(F)F)cc(-c3ccc4c(c3)OCO4)nc12	nt	62	i	i	i	i	i
COc1ccc(NC(=O)C2(c3ccc(NC(=O)c4ccc(C)cc4)cc3)CCCC2)cc1	i	i	i	i	i	i	nt
Cc1c(/C(O)=C2\C(=O)C(=O)N(CCCN(C)C)C2c2cccs2)cnn1-c1ccccc1 (stereo not drawn)	i	nt	nt	i	i	i	nt
Cn1c(=O)c2c(SCC(=O)Nc3ccccc3F)nc(C3CC3)nc2n(C)c1=O	i	79	i	i	i	i	i
CN1CCN(c2ccc(NC(=O)c3ccc([N+](=O)[O-])o3)cc2Cl)CC1	i	64	i	i	100	80	50	Full FLuc ctr=i
N#C[C@@H]1[C@H](c2ccc(C#CC3CCCC3)cc2)[C@H](CO)N1C(=O)Cc1ccccn1	i	nt	nt	nt	nt	nt	nt
CCOC(=O)C1=CN(Cc2cccc(F)c2)S(=O)(=O)NC1CCc1ccccc1 (stereo not drawn)	i	61	nt	i	i	i	i	Full FLuc ctr=47
O=C(Nc1ccc(Cl)c(C(F)(F)F)c1)[C@@H]1CC=C[C@@H]2CCN(Cc3ccc(Cl)c(Cl)c3)C(=O)[C@@H]21	i	63	nt	i	i	i	i
SMILES	LGR2 antag	Mdm2-MdmX inh	HSP90 refold inh	KKLEB tox	Peg3 prom inh	CF NFkB inh	Mdm2 MdmX conf	others
O=C(C[C@@H]1C[C@@H]2c3cc(NC(=O)C4CCOCC4)ccc3O[C@@H]2[C@H](CO)O1)NCc1ccc(Oc2ccccc2)cc1	i	nt	nt	nt	nt	nt	nt
CS(=O)c1nc(-c2ccc(Br)cc2)cc(-c2ccccc2)c1C#N (stereo not drawn)	97.3	100.3	i	i	106.0	i	87.2	Full FLuc ctr=i
COCC(=O)Nc1ccc2c(c1)C(=O)N(C)C[C@H](OC)[C@H](C)CN(C(C)=O)[C@@H](C)CO2	i	nt	nt	nt	nt	nt	nt
COc1cc(C(=O)N/N=C/c2ccsc2C)cc(OC)c1OC	nt	77	i	i	i	i	67	Full FLuc ctr=89
COc1cccc2sc(N(CCN(C)C)C(=O)/C=C/c3cccs3)nc12	i	56.0	i	i	i	i	i
COc1ccccc1-c1ccc2c(c1)O[C@H](CN(C)C(=O)c1cccnc1)[C@H](C)CN([C@H](C)CO)S2(=O)=O	i	nt	nt	nt	nt	nt	nt
OCCNc1ncnc2c1sc1nc(N3CCOCC3)c3c(c12)CCC3	i	i	i	i	i	i	nt
O=C(NC(NC(=S)Nc1c(Cl)cc(Cl)cc1Cl)C(Cl)(Cl)Cl)OCc1ccccc1 (stereo not drawn)	i	85.7	i	i	i	i	57.0	Full FLuc ctr=55.8
CCOc1cccc2sc(N(CCN(C)C)C(=O)/C=C/c3cccs3)nc12	nt	65.5	i	i	i	i	i
CCC(NC(=S)NCc1ccc(F)cc1)c1ccc(C(C)C)cc1 (stereo not drawn)	i	76	i	i	i	i	i
CN1CCN(C2=Cc3cc(Cl)ccc3Sc3cc(F)ccc32)CC1	nt	51.4	i	i	94.2	i	i
COc1ccc2cc3cc(C(=O)N4CCN(c5ccccc5)CC4)oc3nc2c1	nt	i	i	i	i	i	nt
C[C@@H]1CCCCO[C@H](CN(C)Cc2ccc3c(c2)OCO3)[C@@H](C)CN([C@@H](C)CO)C(=O)c2cc(NC(=O)Nc3ccc(F)cc3)ccc2O1	i	nt	nt	nt	nt	nt	nt
NNc1nc2c(-c3ccc(Cl)cc3)nnn2c2ccccc12	i	i	i	i	i	i	nt
CCOC(=O)c1c2ccc(OCC(=O)N/N=C/c3ccc(C)cc3)cc2n2ccccc12	nt	83.8	i	i	83.8	i	78.8	Full FLuc ctr=107.0

Compound activity deposited in PubChem by several laboratories.
